Bioassay records (PubChem BioAssay)
An excerpt weighted towards active compounds, which were near 3.3% of everything screened.
TbPYK inhibitor = blocks Trypanosoma brucei pyruvate kinase. Potency, µM (top dose mostly 76.8 µM), for inactives: at the highest dose activity, negative = inhibition, most hits filed as inhibitors. Q57TT1. hit rate 0.12% among 410,000. TbPYK enzyme, Kinase-Glo Plus ATP luminescence, 45 min; also: % is scaled to controls: 0 for no effect and ±100 for the full control effect; nearly all actives have a fitted effect of over 50% in size
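Readout: single end-point luminescence (Kinase-Glo Plus, 10 min). Reaction conditions were TbPYK/substrate plus 130 uM ADP, 45 min at RT, pH 7.2 TEA buffer. No-enzyme wells served as controls, and data were normalized before concentration-response fitting.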
SARS PLP yeast = SARS-CoV PLP inhibition in yeast; AID 485353; hit rate 0.19% among 330,000; S. cerevisiae expressing SARS-CoV PLpro, growth rescue; Potency, µM (top dose mostly 32.9 µM), inactives show at the highest dose activity, positive = growth rescue, hits mostly activators; calls by dose curve; also: 0% is about no effect; nearly all actives have a fitted effect of over 55% in size
LmPK inhibitor = LmPK (Leishmania mexicana) enzyme inhibition; purified LmPK, Kinase-Glo ATP luminescence, 1 h; Potency, µM (highest dose often 57.5 µM), without a hit: at the highest dose activity change, negative = inhibition, usual class: inhibitors; hit rate 0.37% among 290,000; AID 1721; also: % is scaled to controls: 0 for no effect and ±100 for the full control effect
Target sequence (Q27686 whole entry, looked up): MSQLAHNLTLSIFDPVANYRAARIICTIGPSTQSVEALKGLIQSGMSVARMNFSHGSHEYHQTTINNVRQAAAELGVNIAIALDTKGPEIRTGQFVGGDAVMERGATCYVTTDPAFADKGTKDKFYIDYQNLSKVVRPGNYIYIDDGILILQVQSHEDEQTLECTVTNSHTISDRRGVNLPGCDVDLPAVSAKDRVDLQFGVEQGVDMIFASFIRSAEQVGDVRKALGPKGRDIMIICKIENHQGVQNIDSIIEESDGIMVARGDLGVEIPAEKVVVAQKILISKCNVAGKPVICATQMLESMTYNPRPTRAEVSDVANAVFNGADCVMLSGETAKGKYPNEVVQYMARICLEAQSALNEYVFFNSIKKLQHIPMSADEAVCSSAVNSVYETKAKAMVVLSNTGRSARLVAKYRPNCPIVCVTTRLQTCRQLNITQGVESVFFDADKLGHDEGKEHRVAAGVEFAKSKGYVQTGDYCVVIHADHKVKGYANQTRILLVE
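Purified LmPK (0.1 nM) with 0.5 mM PEP and 0.1 mM ADP in imidazole buffer pH 7.2 with MgCl2/KCl, 1 h at room temperature. ATP formed was read by luciferase luminescence and normalized to no-enzyme and uninhibited controls.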
RE007 growth inh = less growth of the S. pombe RE007 Vpr strain; S. pombe RE007 Vpr strain, BacTiter-Glo ATP luminescence, 24 h; Potency, µM (series often up to 92.2 µM), without a hit: at the highest dose activity change, negative = less growth, actives largely listed as inhibitors; hit rate 0.21% among 360,000; active = well fitted falling curve with a large enough effect; inconclusive = small, poorly fitted or top-dose-only effect; inactive = no such curve, though single readings can be large or run the other way; also: % is scaled to controls: 0 for no effect and ±100 for the full control effect; nearly all actives have a fitted effect of over 50% in size
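Fission yeast strain RE007, carrying one chromosomally integrated HIV-1 vpr copy, was seeded at OD 0.01 in PMG+AL medium with 23 nL pinned compound. After 24 h at 30 °C and 99% humidity, viability was read by BacTiter-Glo luminescence.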
NS1 function inh = blocks influenza NS1 protein function | AID 2326 | Potency, µM (top dose mostly 46.1 µM), for the others: at the highest dose activity, positive = more growth | hit rate 0.4% among 270,000; calls by dose curve; also: actives are rising curves; nearly all actives have a fitted effect of over 50% in size
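A cell-based growth assay was used: compounds that relieve NS1-induced slow growth of budding yeast raise OD600. Assay medium was yeast nitrogen base with ammonium sulphate and -URA supplement, pH 6.0, with 2% galactose.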
Sm TGR inh = S. mansoni TGR enzyme inhibition; AID 485364; purified TGR, DTNB reduction, TNB absorbance 405 nm; Q962Y6; Potency, µM (series often up to 114 µM), without a hit: at the highest dose activity change, negative = inhibition, actives largely listed as inhibitors; hit rate 3% among 360,000; also: % is scaled to controls: 0 for no effect and ±100 for the full control effect; nearly all actives have a fitted effect of over 60% in size
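Kinetic colorimetric format: TGR-catalysed, NADPH-driven DTNB reduction monitored via TNB absorbance. Enzyme dispensed at 20 nM; compound exposure 15 min at room temperature before reaction start.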
An asterisk follows results filed as active; [ ] = another dose, or the depositor's remark. Unless noted, calls follow the shape of the dose curve; as a rule, active = well fitted curve in the direction sought with a large enough effect; inconclusive = small, poorly fitted or top-dose-only effect, or another doubt; inactive = no such curve, though single readings can be large; an effect the other way counts as inactive or inconclusive. Potency is read from the fitted curve at half-maximal effect.

How did O=C(c1ccccc1)c1cc(Cl)ccc1N1C(=O)C=CC1=O do in these assays?
TbPYK inhibitor: 4.47µM*; SARS PLP yeast: -4.9%; LmPK inhibitor: inconclusive; RE007 growth inh: 25.1µM*; Sm TGR inh: 0.794µM*

What do the screens show for `CCCCOc1cccc(C(=O)N(Cc2ccc(N(C)C)cc2)C2CCS(=O)(=O)C2)c1` (stereo unspecified)?
TbPYK inhibitor: -5.9%; Sm TGR inh: 6.6%

Results for Clc1ccc2c(c1)C1OCCC1C(c1ccco1)N2 (stereo unspecified) ?
TbPYK inhibitor: -21.7%; SARS PLP yeast: -7.2%; LmPK inhibitor: inconclusive; RE007 growth inh: -8.2%; NS1 function inh: -16.2%; Sm TGR inh: 31.6µM*

What do the screens show for `O=C(NC1CCCC1)c1ccc(CS(=O)Cc2ccccc2Cl)o1` (stereo unspecified)?
TbPYK inhibitor: -7.2%; SARS PLP yeast: 3.4%; LmPK inhibitor: -0.9%; RE007 growth inh: 7.0%; NS1 function inh: 1.1%; Sm TGR inh: 31.6µM*

What do the screens show for `COc1ccc(Cn2c(CCC(=O)NCc3cccc(Cl)c3)nc3cccnc32)cc1`?
TbPYK inhibitor: 3.2%; Sm TGR inh: -1.0%

How did COc1ccc2nc3oc(C(=O)Nc4ccc(OC)c(OC)c4)cc3cc2c1 do in these assays?
TbPYK inhibitor: -25.6%; SARS PLP yeast: -4.3%; LmPK inhibitor: 22.4µM*; RE007 growth inh: -8.1%; NS1 function inh: inconclusive; Sm TGR inh: 3.7%

Results for O=C(/C=C/c1ccco1)Nc1ccc(CN2CCOCC2)cc1 ?
TbPYK inhibitor: 2.5%; SARS PLP yeast: 0.2%; LmPK inhibitor: 1.3%; RE007 growth inh: -0.5%; NS1 function inh: 1.2%; Sm TGR inh: 20µM*

How did CCOC(=O)C1=C(C)N(c2ccc(C)c(C)c2)C(=O)/C1=C\c1ccco1 do in these assays?
TbPYK inhibitor: -3.1%; SARS PLP yeast: 3.2%; LmPK inhibitor: 0.1%; RE007 growth inh: 14.4%; NS1 function inh: 7.9%; Sm TGR inh: 0.0%

Results for Oc1ccccc1-c1cc(-c2ccco2)[nH]n1 ?
TbPYK inhibitor: -1.7%; SARS PLP yeast: -37.2%; LmPK inhibitor: -4.6%; RE007 growth inh: -21.3%; NS1 function inh: -9.3%; Sm TGR inh: inconclusive

Results for Cc1ccccc1C(=O)NC1(C(F)(F)F)N=C(c2ccccc2)N(C2CCCCC2)C1=O (stereo unspecified) ?
TbPYK inhibitor: -2.1%; Sm TGR inh: 1.5%

Results for CCOc1ccc(N2C(=O)CC(Sc3ccccc3C(=O)O)C2=O)c([N+](=O)[O-])c1 (stereo unspecified) ?
TbPYK inhibitor: -15.2%; SARS PLP yeast: -3.9%; LmPK inhibitor: -1.5%; RE007 growth inh: inconclusive; Sm TGR inh: 17.8µM*

Results for O=C(O)CCCc1ccc2ccccc2c1 ?
NS1 function inh: -13.2%

Results for Cc1c(C(=O)OC2CCCC2)[nH]c2c1C(=O)CC(c1ccco1)C2 (stereo unspecified) ?
TbPYK inhibitor: -3.6%; SARS PLP yeast: 2.0%; LmPK inhibitor: 1.6%; RE007 growth inh: -2.8%; NS1 function inh: 1.2%; Sm TGR inh: -34.1%

What do the screens show for `COc1ccc(CNc2nc3ccccc3n2C)c(OC)c1`?
TbPYK inhibitor: -16.6%; SARS PLP yeast: -0.8%; LmPK inhibitor: 17.8µM*; RE007 growth inh: -16.4%; NS1 function inh: 0.5%; Sm TGR inh: 0.0%

How did COc1cc(/C=C/C(=O)O)cc(S(=O)(=O)NCCO)c1OC do in these assays?
TbPYK inhibitor: 2.8%; SARS PLP yeast: 12.6%; LmPK inhibitor: 0.6%; RE007 growth inh: -15.2%; NS1 function inh: -0.9%; Sm TGR inh: -10.9%

What do the screens show for `Cc1ccc(C)c(NC(=O)Nc2csc3c2CCCC3)c1`?
TbPYK inhibitor: -0.9%; Sm TGR inh: -1.7%

What do the screens show for `O=C(Nc1ccccc1)Nc1ccc(C(=O)N2CCCC2)cc1`?
TbPYK inhibitor: inconclusive; SARS PLP yeast: -4.2%; LmPK inhibitor: 15.8µM*; RE007 growth inh: -57.3%; NS1 function inh: -3.3%; Sm TGR inh: 7.2%

What do the screens show for `CCCCCCCCCCCNC(=O)c1ccoc1C`?
TbPYK inhibitor: 0.3%; SARS PLP yeast: -61.2%; LmPK inhibitor: 1.8%; RE007 growth inh: -16.5%; NS1 function inh: -12.3%; Sm TGR inh: 17.8µM*

Results for O=C(N/N=C/C=C/c1ccccc1[N+](=O)[O-])c1cccs1 ?
TbPYK inhibitor: -1.5%; SARS PLP yeast: 6.0%; LmPK inhibitor: 1.9%; NS1 function inh: -1.7%; Sm TGR inh: -16.3%

How did CCOc1cc(C(=O)Nc2cc3c(cc2N2CCCC2)n(C)c(=O)n3C)cc(OCC)c1OCC do in these assays?
TbPYK inhibitor: 0.0%; SARS PLP yeast: -0.9%; LmPK inhibitor: 8.4%; RE007 growth inh: 9.5%; NS1 function inh: -0.1%; Sm TGR inh: -28.5%

What do the screens show for `CCC(C)NC(=O)c1cn(CC)c2ccc(S(=O)(=O)N3CCc4ccccc4C3)cc2c1=O` (stereo unspecified)?
TbPYK inhibitor: 5.5%; Sm TGR inh: 4.3%

Results for Cc1cc(C)c2c(SCc3ccc(Cl)cc3Cl)nc(N)nc2n1 ?
NS1 function inh: -2.8%

What do the screens show for `COc1ccc(S(=O)(=O)NCCSCc2ccco2)cc1`?
TbPYK inhibitor: -4.3%; SARS PLP yeast: -3.1%; LmPK inhibitor: -0.7%; RE007 growth inh: -2.1%; NS1 function inh: inconclusive; Sm TGR inh: 25.1µM*

How did NC(N)=NC[C@H](N)C(=O)O do in these assays?
NS1 function inh: -2.8%

What do the screens show for `Cc1nn(CC(=O)NCCc2ccco2)c(=O)c2nn(-c3ccccc3)c(C)c12`?
TbPYK inhibitor: -10.3%; SARS PLP yeast: 1.8%; LmPK inhibitor: 4.4%; RE007 growth inh: -8.9%; NS1 function inh: 15.2%; Sm TGR inh: 31.6µM*

Results for O=c1cc(-c2ccccc2)c2cc(Cl)c3c(c2o1)CN(Cc1ccccc1)CO3 ?
TbPYK inhibitor: -1.6%; Sm TGR inh: -2.6%

How did O=C(CCl)N(c1ccccc1)c1c[nH]c2ccccc12 do in these assays?
TbPYK inhibitor: -16.5%; SARS PLP yeast: -25.1%; LmPK inhibitor: 3.5%; RE007 growth inh: inconclusive; NS1 function inh: -12.1%; Sm TGR inh: 3.16µM*

What do the screens show for `CCOc1ccc(C2C(C(=O)c3ccc(C)o3)=C(O)C(=O)N2CCN2CCOCC2)cc1OC` (stereo unspecified)?
TbPYK inhibitor: 11.1%; SARS PLP yeast: 1.7%; LmPK inhibitor: 3.3%; RE007 growth inh: 0.6%; NS1 function inh: 12.8%; Sm TGR inh: 50.1µM*

What do the screens show for `C#CCNC(=O)C1=C[C@@H](c2cn(C(C)=O)c3ccccc23)C[C@@H](OCCCCO)O1`?
TbPYK inhibitor: -5.4%; SARS PLP yeast: -1.5%; LmPK inhibitor: 6.4%; RE007 growth inh: 6.6%; NS1 function inh: 3.0%; Sm TGR inh: 39.8µM*

Results for Cc1ccc(-c2nc(CS(=O)(=O)CC(=O)Nc3cc(C)ccc3C)c(C)o2)cc1 ?
TbPYK inhibitor: 2.2%; Sm TGR inh: -34.9%
